# Laboratory results from PubChem BioAssay (NCATS).
# Records with an inconclusive call do not appear. A call without a number means that no potency is given here. Activity calls are given as the source filed them. Unless noted, calls come from the whole dose curve; as a rule, active = well fitted curve in the direction sought with a large enough effect; inconclusive = small, poorly fitted or top-dose-only effect, or another doubt; inactive = no such curve, though single readings can be large; an effect the other way counts as inactive or inconclusive.
# Key:
# [1] = qHTS assay for small molecule antagonists of retinoid X receptor alpha signaling (AID 588546; active = well fitted inhibition curve with a large enough effect in the signal ratio, with a control signal flat, not every such curve was filed as active; the % refers to the signal ratio;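 note: cells stimulated with 9-cis-retinoic acid as agonist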); conditions: HEK293T RXRa-UAS-bla, beta-lactamase ratio, antagonist mode; measured here: W530 green channel, cytotoxicity proxy
# Summary of the method: (§1)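 Beta-lactamase reporter inhibition, read as CCF4 fluorescence ratio (ex 405, em 460/530 nm) after 2 h at RT. HEK293T UAS-bla cells, 2500/well, were stimulated with 9-cis-RA at 500 or 100 nM final alongside test compound for 18 h at 37 C.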
# [2] = target: Retinoic acid receptor RXR-alpha (Homo sapiens) (UniProt P19793); test: as above; conditions: HEK293T RXRa-UAS-bla, beta-lactamase ratio, antagonist mode
# Chain of Retinoic acid receptor RXR-alpha (Homo sapiens) (P19793 whole entry, looked up): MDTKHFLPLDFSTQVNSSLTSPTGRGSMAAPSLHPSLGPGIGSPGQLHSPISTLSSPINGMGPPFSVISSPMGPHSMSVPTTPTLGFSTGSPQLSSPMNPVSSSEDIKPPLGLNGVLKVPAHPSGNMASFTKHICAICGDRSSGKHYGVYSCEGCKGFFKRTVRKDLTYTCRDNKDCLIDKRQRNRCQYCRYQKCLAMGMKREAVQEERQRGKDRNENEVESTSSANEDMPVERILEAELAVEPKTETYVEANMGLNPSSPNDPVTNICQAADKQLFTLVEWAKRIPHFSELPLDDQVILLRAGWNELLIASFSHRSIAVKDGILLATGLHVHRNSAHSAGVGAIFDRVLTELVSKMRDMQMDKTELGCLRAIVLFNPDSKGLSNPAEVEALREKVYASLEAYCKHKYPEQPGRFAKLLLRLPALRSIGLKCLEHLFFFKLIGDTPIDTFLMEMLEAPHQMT
# Summary of the method: as §1
# [3] = target: Thyroid hormone receptor beta (Homo sapiens) (UniProt P10828); test: qHTS assay for small molecule antagonists of thyroid hormone receptor beta signaling (AID 588547; active = well fitted inhibition curve with a large enough effect in the signal ratio, with a control signal flat, not every such curve was filed as active; the % refers to the signal ratio;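 note: cells stimulated with 0.4 nM T3 agonist during compound exposure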); conditions: TR-UAS-bla HEK293, beta-lactamase ratio, antagonist mode, 18 h
# Chain of Thyroid hormone receptor beta (Homo sapiens) (P10828 whole entry, looked up): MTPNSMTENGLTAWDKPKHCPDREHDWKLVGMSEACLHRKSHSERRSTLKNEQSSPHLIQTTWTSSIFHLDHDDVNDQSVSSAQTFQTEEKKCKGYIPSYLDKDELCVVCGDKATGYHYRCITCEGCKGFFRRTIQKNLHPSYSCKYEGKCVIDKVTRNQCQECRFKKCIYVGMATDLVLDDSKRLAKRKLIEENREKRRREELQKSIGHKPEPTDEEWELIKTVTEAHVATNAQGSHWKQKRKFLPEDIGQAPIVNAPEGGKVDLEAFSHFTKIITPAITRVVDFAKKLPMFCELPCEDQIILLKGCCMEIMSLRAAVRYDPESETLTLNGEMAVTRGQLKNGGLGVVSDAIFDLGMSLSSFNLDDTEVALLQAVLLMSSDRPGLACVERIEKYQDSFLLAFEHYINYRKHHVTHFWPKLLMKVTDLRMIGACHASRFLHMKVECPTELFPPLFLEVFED
# Summary of the method: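 TR-UAS-bla GripTite HEK293 cells in 2% charcoal/dextran FBS medium; compounds 0.59 nM to 92 uM with T3 at 0.4nM final, 18 h at 37 C. Beta-lactamase read by CCF4 fluorescence (460/530 nm); Hill fits gave IC50 and efficacy.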
# [4] = target: Voltage-gated inwardly rectifying potassium channel KCNH2 (Homo sapiens) (UniProt Q12809); test: qHTS Assay for Small Molecule Inhibitors of the Human hERG Channel Activity (AID 588834);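 note: top concentration of the series differs between compounds; lower thallium flux fluorescence means stronger hERG block; nearly all actives have a fitted effect of over 50% in size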
# Chain of Voltage-gated inwardly rectifying potassium channel KCNH2 (Homo sapiens) (Q12809 whole entry, looked up): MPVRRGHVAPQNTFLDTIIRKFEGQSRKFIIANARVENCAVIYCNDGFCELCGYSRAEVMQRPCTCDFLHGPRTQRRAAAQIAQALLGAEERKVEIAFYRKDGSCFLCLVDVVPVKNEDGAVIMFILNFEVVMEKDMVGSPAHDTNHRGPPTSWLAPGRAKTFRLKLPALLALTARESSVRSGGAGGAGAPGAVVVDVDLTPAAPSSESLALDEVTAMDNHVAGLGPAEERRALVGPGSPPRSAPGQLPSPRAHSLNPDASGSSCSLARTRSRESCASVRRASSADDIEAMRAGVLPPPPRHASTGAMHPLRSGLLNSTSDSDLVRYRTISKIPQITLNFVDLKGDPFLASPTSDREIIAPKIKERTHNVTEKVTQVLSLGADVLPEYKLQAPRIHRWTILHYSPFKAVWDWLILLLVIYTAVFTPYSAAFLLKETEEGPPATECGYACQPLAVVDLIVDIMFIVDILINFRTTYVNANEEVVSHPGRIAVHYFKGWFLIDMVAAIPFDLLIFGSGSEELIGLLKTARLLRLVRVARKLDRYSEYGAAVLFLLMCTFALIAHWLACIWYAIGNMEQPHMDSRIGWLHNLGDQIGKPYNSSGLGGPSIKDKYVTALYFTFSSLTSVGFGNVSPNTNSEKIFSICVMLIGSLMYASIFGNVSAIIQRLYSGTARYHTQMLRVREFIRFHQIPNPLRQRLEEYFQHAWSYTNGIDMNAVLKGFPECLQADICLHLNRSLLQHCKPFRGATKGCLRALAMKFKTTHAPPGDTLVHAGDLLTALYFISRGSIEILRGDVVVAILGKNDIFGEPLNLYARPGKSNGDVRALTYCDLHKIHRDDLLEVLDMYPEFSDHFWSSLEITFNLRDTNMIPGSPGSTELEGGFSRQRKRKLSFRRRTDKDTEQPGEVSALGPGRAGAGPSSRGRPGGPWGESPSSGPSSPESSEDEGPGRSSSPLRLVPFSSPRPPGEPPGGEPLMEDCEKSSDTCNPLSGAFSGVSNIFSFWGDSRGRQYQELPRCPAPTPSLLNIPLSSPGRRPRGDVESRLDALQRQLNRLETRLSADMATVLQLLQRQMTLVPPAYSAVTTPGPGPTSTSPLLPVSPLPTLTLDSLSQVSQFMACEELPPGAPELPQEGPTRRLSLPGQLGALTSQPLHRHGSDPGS
# Summary of the method: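 Thallium serves as surrogate for K+ influx through BacMam-delivered hERG in U2OS cells. Compounds are added for about 10 minutes after dye loading; stimulation buffer then starts flux, monitored kinetically on FDSS.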
# [5] = target: Luciferin 4-monooxygenase (Photinus pyralis) (UniProt P08659); test: Biochemical firefly luciferase enzyme assay for NPC (AID 624030);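 note: purified P. pyralis luciferase at 10 nM with luciferin and ATP substrate; nearly all actives have a fitted effect of over 70% in size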
# Chain of Luciferin 4-monooxygenase (Photinus pyralis) (P08659 whole entry, looked up): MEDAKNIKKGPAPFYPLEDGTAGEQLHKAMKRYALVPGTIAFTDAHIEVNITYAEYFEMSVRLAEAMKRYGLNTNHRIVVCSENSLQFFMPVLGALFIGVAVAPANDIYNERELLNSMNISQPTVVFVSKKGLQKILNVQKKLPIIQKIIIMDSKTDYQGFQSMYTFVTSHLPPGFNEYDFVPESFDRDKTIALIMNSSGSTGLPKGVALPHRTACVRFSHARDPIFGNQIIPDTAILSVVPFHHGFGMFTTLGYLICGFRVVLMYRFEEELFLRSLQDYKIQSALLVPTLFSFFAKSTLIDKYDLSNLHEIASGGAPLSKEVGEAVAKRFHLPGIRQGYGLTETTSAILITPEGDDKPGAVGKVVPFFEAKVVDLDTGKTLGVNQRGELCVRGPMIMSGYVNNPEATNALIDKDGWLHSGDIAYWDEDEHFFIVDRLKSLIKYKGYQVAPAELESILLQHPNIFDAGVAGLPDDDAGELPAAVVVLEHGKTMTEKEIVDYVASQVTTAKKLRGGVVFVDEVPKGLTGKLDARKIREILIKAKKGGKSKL
# Summary of the method: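 Purified P. pyralis luciferase at 10 nM in 50 mM Tris Acetate (final), luminescence read within 5 minutes of enzyme addition to compounds. Activity normalised to PTC124 versus DMSO; concentration-response curves classed by r2, magnitude and activity.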
# [6] = qHTS assay for small molecule agonists of the antioxidant response element (ARE) signaling pathway (AID 651741; active = well fitted activation curve with a large enough effect in the signal ratio; the % refers to the signal ratio)
# Summary of the method: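 Stably integrated ARE-beta-lactamase reporter HepG2 cells; 16 h compound incubation, 37 C; LiveBLAzer FRET substrate 2 h at room temperature; fluorescence intensity.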
# [7] = qHTS assay for small molecule activators of the p53 signaling pathway (AID 651743; active = well fitted activation curve with a large enough effect in the signal ratio, not every such curve was filed as active; the % refers to the signal ratio); conditions: HCT-116 p53RE-bla, beta-lactamase FRET ratio, 16 h; activation: stronger effect = higher value
# Summary of the method: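 Following 16 hours of compound exposure at 37 C, HCT-116 cells bearing the p53RE-bla reporter were loaded with LiveBLAzer B/G FRET substrate for 2 hours at room temperature and fluorescence intensity was recorded.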
# [8] = qHTS assay for small molecule disruptors of the mitochondrial membrane potential - 1 hr assay (AID 651754; calls by dose curve; note: nearly all actives have a fitted effect of over 35% in size)
# Summary of the method: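 Mitochondrial potential in living HepG2 cells after 1 hr compound treatment at 37C was read with Mito-MPS dye added for a further 30 min. Red aggregate and green monomer fluorescence were measured; loss of potential leaves dye as cytoplasmic monomers.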
# [9] = qHTS assay for small molecule disruptors of the mitochondrial membrane potential - 5 hr assay (AID 651755; calls by dose curve; note: nearly all actives have a fitted effect of over 40% in size)
# Summary of the method: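 Read-out: ratiometric Mito-MPS fluorescence, green monomer (ex 490/em 535) vs red mitochondrial aggregate (ex 540/em 590). HepG2 cells treated 5 hr at 37C before 30 min dye loading.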
# [10] = target: Tumor necrosis factor (Homo sapiens) (UniProt P01375); test: qHTS assay to identify small molecules that stimulate Tumor Necrosis Factor-alpha (TNF-alpha) secretion (AID 651757; active = well fitted curve in the direction sought with a large enough effect in the signal ratio; the % refers to the signal ratio)
# Chain of Tumor necrosis factor (Homo sapiens) (P01375 whole entry, looked up): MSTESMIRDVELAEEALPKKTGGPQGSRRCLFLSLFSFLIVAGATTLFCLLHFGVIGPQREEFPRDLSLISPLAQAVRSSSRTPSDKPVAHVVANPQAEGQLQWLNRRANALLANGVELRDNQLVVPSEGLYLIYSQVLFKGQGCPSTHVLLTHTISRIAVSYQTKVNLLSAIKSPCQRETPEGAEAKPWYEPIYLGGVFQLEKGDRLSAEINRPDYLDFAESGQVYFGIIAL
# Summary of the method: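 Secreted TNF-alpha quantified by TR-FRET sandwich of two labeled anti-TNF-alpha antibodies, incubated 3 hr at room temperature. Preceded by 17 hr, 37 C compound treatment of THP-1 cells at 3000 cells/well.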
# [11] = target: Peroxisome proliferator-activated receptor alpha (Homo sapiens) (UniProt Q07869); test: qHTS assay for small molecule agonists of the peroxisome proliferator-activated receptor alpha (PPARalpha) signaling pathway (AID 651778); conditions: PathHunter PPARalpha complementation, chemiluminescence, 6 h; stronger effect = higher value
# Chain of Peroxisome proliferator-activated receptor alpha (Homo sapiens) (Q07869 whole entry, looked up, the tested form may be a part): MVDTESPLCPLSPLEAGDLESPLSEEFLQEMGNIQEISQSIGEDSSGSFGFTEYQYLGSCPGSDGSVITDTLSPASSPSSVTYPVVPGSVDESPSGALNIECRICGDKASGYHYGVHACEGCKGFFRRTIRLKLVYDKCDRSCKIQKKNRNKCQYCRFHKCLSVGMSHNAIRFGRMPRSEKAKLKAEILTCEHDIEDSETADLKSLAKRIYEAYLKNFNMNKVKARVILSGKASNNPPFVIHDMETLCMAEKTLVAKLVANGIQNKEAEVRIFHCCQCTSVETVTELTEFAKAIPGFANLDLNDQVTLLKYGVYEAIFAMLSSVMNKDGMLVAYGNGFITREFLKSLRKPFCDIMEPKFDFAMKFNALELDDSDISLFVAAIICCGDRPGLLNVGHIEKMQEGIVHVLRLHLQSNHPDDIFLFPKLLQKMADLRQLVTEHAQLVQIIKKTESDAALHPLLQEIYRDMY
# Summary of the method: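 Enzyme-fragment complementation assay in which ligand-bound PPARalpha translocates and forms an active enzyme that generates chemiluminescence. Cells were plated overnight, exposed to compound for 6 hr at 37 C, and then given detection reagent for 60 min at room temperature.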
# [12] = target: Nuclear receptor ROR-gamma (Homo sapiens) (UniProt P51449); test: qHTS assay for small molecule antagonists of the retinoid-related orphan receptor gamma (ROR-gamma) signaling pathway (AID 651802);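 note: CHO cells with doxycycline-induced ROR-gamma expression; luciferase reporter luminescence driven by ROR response element; nearly all actives have a fitted effect of over 60% in size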
# Chain of Nuclear receptor ROR-gamma (Homo sapiens) (P51449 whole entry, looked up): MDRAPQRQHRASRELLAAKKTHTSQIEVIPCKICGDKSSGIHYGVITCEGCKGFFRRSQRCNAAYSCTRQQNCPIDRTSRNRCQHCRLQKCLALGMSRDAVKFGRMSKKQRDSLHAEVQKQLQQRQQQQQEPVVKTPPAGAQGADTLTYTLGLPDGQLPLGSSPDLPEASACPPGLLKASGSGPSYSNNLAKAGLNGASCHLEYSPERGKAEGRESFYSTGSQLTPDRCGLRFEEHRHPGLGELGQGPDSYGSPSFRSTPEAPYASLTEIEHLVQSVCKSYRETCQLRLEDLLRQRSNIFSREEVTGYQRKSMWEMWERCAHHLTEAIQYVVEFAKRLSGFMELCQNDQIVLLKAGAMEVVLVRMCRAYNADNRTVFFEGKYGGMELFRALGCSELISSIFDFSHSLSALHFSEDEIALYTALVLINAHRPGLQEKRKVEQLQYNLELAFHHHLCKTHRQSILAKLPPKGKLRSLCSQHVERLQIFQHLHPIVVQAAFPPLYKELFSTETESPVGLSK
# Summary of the method: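 Luminescence (One-Glo, 30 min RT) measured 16 h after compound addition and doxycycline induction at 37C. Reporter: RORE-luciferase under TET-inducible ROR-gamma in CHO cells.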
# [13] = qHTS assay for small molecule agonists of the antioxidant response element (ARE) signaling pathway measured by Nrf2-dependant transcriptional activity (AID 720636; active = well fitted curve in the direction sought with a large enough effect in the repeat runs; an effect the other way counts as inactive or inconclusive)
# Summary of the method: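 Quantitative HTS format in HepG2 cells stably expressing an ARE-luciferase reporter; 16 hr compound treatment at 37 C, luciferase signal detected with ONE-Glo.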
# [14] = qHTS assay for small molecule antagonists of the retinoid-related orphan receptor gamma (ROR-gamma) signaling pathway - cell viability counter screen (AID 720652; active = well fitted curve in the direction sought with a large enough effect in the repeat runs; an effect the other way counts as inactive or inconclusive;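 note: CHO reporter cells with doxycycline-induced ROR-gamma expression; compound exposure lasted 16 hr before ATP read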)
# Summary of the method: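 Cytotoxicity counter screen: intracellular ATP (CellTiter-Glo luminescence) measured in the doxycycline-induced CHO RORE-luciferase reporter line after 16 hr compound exposure at 37 C, 5% CO2.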
# [15] = qHTS assay for small molecule agonists of the antioxidant response element (ARE) signaling pathway measured by Nrf2-dependant transcriptional activity - cell viability counter screen (AID 720653; active = well fitted curve in the direction sought with a large enough effect in the repeat runs; an effect the other way counts as inactive or inconclusive); conditions: ARE-bla HepG2 viability, CellTiter-Glo ATP luminescence, 16 h; max response: stronger effect = lower value
# Summary of the method: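 ARE-bla HepG2 cells treated with compounds for 16 h at 37C; this counter screen measures viability as intracellular ATP by CellTiter-Glo luminescence after 30 min at room temperature.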
# [16] = qHTS Assay for Identifying Gametocytocidal Compounds (AID 743244);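 note: actives lower the fluorescent signal which means gametocytes are killed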; conditions: P. falciparum 3D7 stage III-V gametocytes, alamarBlue, 72 h; max response: stronger effect = lower value
# Summary of the method: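 Using 20,000 stage III–V 3D7 gametocytes per well, compounds were incubated 72 h under 37 °C/5% CO2. Viability was then assessed by 24 h alamarBlue reduction, measured fluorometrically at 525/598 nm.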
# [17] = qHTS assay for cell viability of HEK293 cells (AID 743288); conditions: ATP luminescence (CellTiter-Glo), 18 h; max response: stronger effect = lower value; note: nearly all actives have a fitted effect of over 50% in size
# Summary of the method: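 Steps: plate 2,000 parental HEK293 cells per well; incubate ≥5 h, 37 C; add compounds in DMSO; incubate 18 h, 37 C; add CellTiter-Glo; wait 30 min at room temperature; read luminescence.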
# [18] = qHTS assay for cell viability of the p53RE-bla HCT-116 cell line (AID 743292); note: nearly all actives have a fitted effect of over 55% in size
# Summary of the method: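 Viability of compound-treated p53RE-bla HCT-116 cells is taken from ATP-dependent luciferase luminescence. Treatment lasts 16 h at 37 C after a 5 h settling period; detection follows 30 min at room temperature.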
# [19] = P-glycoprotein substrates identified in KB-8-5-11 adenocarcinoma cell line, qHTS therapeutic library screen (AID 1346987); note: nearly all actives have a fitted effect of over 65% in size
# Summary of the method: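 Compounds are pinned in dose-response onto KB-8-5-11 cells (500 cells/well, colchicine-free medium) and left 72 h at 37 degree C. CellTiter-Glo luminescence then yields AC50 values.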
# [20] = Drug repurposing screens with cells derived from glioblastoma tumor samples (AID 1345199); conditions: GBM patient neurospheres viability, ATP luminescence, 48 h; Potency: tumour line A; series mostly up to 45.9 µM; note: nearly all actives have a fitted effect of over 40% in size
# Summary of the method: (§2)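 Primary testing used CD133+ neurospheres from four GBM patients, seven concentrations, 48 h exposure and ATP-based viability; confirmation added three slower-growing patient lines.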
# astro = test: as above; conditions: viability, ATP luminescence, 48 h; series mostly up to 45.9 µM
# Summary of the method: as §2
# [21] = target: Nuclear receptor subfamily 1 group I member 2 (Rattus norvegicus) (UniProt Q9R1A7); test: qHTS assay for small molecule activators of the rat pregnane X receptor (rPXR) signaling pathway (AID 651751; call rule not given here); conditions: rPXR reporter cells, luciferase (One-Glo), 24 h
# Chain of Nuclear receptor subfamily 1 group I member 2 (Rattus norvegicus) (Q9R1A7 whole entry, looked up): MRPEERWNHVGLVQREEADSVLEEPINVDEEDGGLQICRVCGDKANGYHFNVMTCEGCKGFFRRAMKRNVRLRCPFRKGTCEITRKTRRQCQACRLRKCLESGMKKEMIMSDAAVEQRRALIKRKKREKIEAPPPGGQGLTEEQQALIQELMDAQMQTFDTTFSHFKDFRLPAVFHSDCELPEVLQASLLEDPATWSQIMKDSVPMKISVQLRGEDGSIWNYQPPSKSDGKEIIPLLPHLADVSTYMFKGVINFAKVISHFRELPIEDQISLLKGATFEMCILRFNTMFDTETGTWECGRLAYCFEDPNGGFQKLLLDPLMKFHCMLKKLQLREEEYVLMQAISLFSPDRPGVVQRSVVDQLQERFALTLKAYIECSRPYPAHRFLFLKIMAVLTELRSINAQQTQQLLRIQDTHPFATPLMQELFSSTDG
# [22] = qHTS assay for small molecule activators of the human pregnane X receptor (PXR) signaling pathway (AID 720659; call rule not given here)
compound,measurement,setting,value
O=Cc1ccccc1,max response,[1],-3.83%
same,max response,[2],10.9% (inactive)
same,activity change % (negative = inhibition),[3],12% (inactive)
same,Potency,[4],inactive
same,Potency,[5],inactive
same,Potency,[6],inactive
same,activation,[7],-1.08% (inactive)
same,Potency,[8],inactive
same,Potency,[9],inactive
same,outcome,[10],inactive
same,max response,[11],-3.46% (inactive)
same,Potency,[12],inactive
same,Potency,[13],inactive
same,outcome,[14],inactive
same,max response,[15],-5.51% (inactive)
same,max response,[16],-4.29% (inactive)
same,max response,[17],-12% (inactive)
same,outcome,[18],inactive
same,Potency,[19],inactive
same,Potency,[20],inactive
same,Potency,astro,inactive
same,max response,[21],2.23% (inactive)
same,outcome,[22],inactive
